Some test systems named below: DU-145 prostate; K-562 leukemia; MALME-3M melanoma; MDA-MB-231 breast; RXF 393 renal; SF-268 CNS; SF-295 CNS; SF-539 CNS; M14 melanoma.
What all share (assay): NCI-60 one-dose screen, 48 h (100 = growth as untreated, 0 = no growth, -100 = all killed)
What all share (conditions): 10 µM unless noted

About 83,000 compounds went through this panel and 20% of them were active in at least one assay; those are over-represented in the sample as a whole.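 48-hour exposure, single concentration, 96-well plates; percent growth endpoint where 0 means no net growth. Active: below 10.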 Unmarked numbers belong to inactive results. Calls of active or inactive are those of the source.

Consider `CSc1ccccc1C#C/C=C\C#Cc1ccccc1N1CCCC1=O`, for which the growth is 85.7% with DU-145 prostate; 14.7% in the experiment on K-562 leukemia; 50% with MALME-3M melanoma; 51% in the experiment on MDA-MB-231 breast; 52.9% in the experiment with RXF 393 renal; 56.6% in the experiment with SF-268 CNS. For the same compound, the growth is 65.3% in the experiment with SF-295 CNS, 55.1% in the experiment with SF-539 CNS and 64.5% in the experiment on M14 melanoma.

As to `O=C(CSc1nc(-c2ccc(Cl)cc2)cn1-c1ccc(Cl)cc1)c1ccc(Br)cc1`, the growth with DU-145 prostate is 90.9%; with K-562 leukemia, 86.4%; with MALME-3M melanoma it was 94%; in the experiment on MDA-MB-231 breast, 60.1%; in the experiment with RXF 393 renal, 67.9%; in the experiment with SF-268 CNS, 78.1%. In addition, the growth was 52.1% in the experiment with SF-295 CNS, 84.7% in the experiment on SF-539 CNS and 89.1% with M14 melanoma.

Consider `O=c1[nH]c(CN2CCN(c3ccccc3F)CC2)nc2sc3c(c12)CCC3`, for which the growth with DU-145 prostate was 109%; in the experiment on K-562 leukemia, 109%; in the experiment with MALME-3M melanoma, 96.4%; with MDA-MB-231 breast it was 96.3%; with RXF 393 renal, 160%; in the experiment on SF-268 CNS, 121%. In addition, the growth is 144% in the experiment on SF-295 CNS, 98.6% in the experiment with SF-539 CNS and 108% in the experiment on M14 melanoma.

In the case of `COc1ccc(/C=C(\C#N)c2ccc([N+](=O)[O-])cc2)c2ccccc12`, the growth in the experiment with DU-145 prostate is 60.9%; in the experiment on K-562 leukemia, 44.7%; in the experiment with MALME-3M melanoma, 14.6%; with MDA-MB-231 breast, 45%; with RXF 393 renal, 58.3%; with SF-268 CNS, 39.8%. The figures for the growth with SF-295 CNS, in the experiment with SF-539 CNS and in the experiment with M14 melanoma were 70.7%, 49.4% and 65.7%, respectively.

`OC1CC2c3ccccc3C1c1ccccc12` (stereo not given): the growth is 117% in the experiment on DU-145 prostate; 111% in the experiment with K-562 leukemia; 110% in the experiment with MALME-3M melanoma; 110% in the experiment with MDA-MB-231 breast; 111% in the experiment on RXF 393 renal; 105% in the experiment with SF-268 CNS. Moreover, the values for the growth with SF-295 CNS, in the experiment with SF-539 CNS and in the experiment with M14 melanoma were 107%, 108% and 98.4%, respectively.

As to `COC(=O)CCCCCN=Cc1c(O)c(O)c(C(C)C)c2cc(C)c(-c3c(C)cc4c(C(C)C)c(O)c(O)c(C=NCCCCCC(=O)OC)c4c3O)c(O)c12`, the growth in the experiment with DU-145 prostate was 23%; in the experiment with K-562 leukemia it was 9.57% (active); in the experiment with MALME-3M melanoma, 44.4%; in the experiment with MDA-MB-231 breast, 11.9%; with RXF 393 renal, 29.2%; with SF-268 CNS it was 25.6%. The growth was 9.3% (active) in the experiment on SF-295 CNS, 23.7% in the experiment on SF-539 CNS and 18.6% with M14 melanoma.

`O=C1NC(Cc2c[nH]c3ccccc23)C(=O)N1Cc1ccc(Cl)cc1` (stereo not given): the growth with DU-145 prostate is 116%; with K-562 leukemia, 83.9%; with MALME-3M melanoma, 105%; with MDA-MB-231 breast, 101%; with RXF 393 renal, 116%; in the experiment on SF-268 CNS, 106%. The values for the growth in the experiment on SF-295 CNS, in the experiment with SF-539 CNS and in the experiment with M14 melanoma were 82.3%, 106% and 110%, respectively.

For the compound `NC(=O)c1ccc2c(c1)OCO2`, the growth is 108% with DU-145 prostate; 115% in the experiment with K-562 leukemia; 98.3% in the experiment with MALME-3M melanoma; 100% in the experiment with MDA-MB-231 breast; 94.5% in the experiment with RXF 393 renal; 97.2% in the experiment with SF-268 CNS. The results for the growth in the experiment on SF-295 CNS, in the experiment with SF-539 CNS and in the experiment on M14 melanoma were 96.5%, 104% and 101%, respectively.

As to `CCN(Cc1ccc(CN(CC)C(=O)C(Cl)(Cl)Cl)cc1)C(=O)C(Cl)(Cl)Cl`, the growth in the experiment on DU-145 prostate was 97.7%; with K-562 leukemia, 27%; in the experiment on MALME-3M melanoma, 68.4%; in the experiment on MDA-MB-231 breast it was 98.2%; with RXF 393 renal, 101%; in the experiment on SF-268 CNS, 80.5%. For the same compound, the growth in the experiment with SF-295 CNS is 76.4%; in the experiment on SF-539 CNS, 101%; in the experiment on M14 melanoma, 89.9%.

`CCN(CC)S(=O)(=O)c1ccc2[nH]c(=O)cc(C(=O)Nc3ccc(OC)cc3OC)c2c1`: the growth in the experiment with DU-145 prostate was 157%; with K-562 leukemia, 115%; in the experiment with MALME-3M melanoma, 118%; in the experiment with MDA-MB-231 breast, 98.3%; in the experiment on RXF 393 renal, 9.24% (active); with SF-268 CNS it was 95%. Further, the values for the growth in the experiment on SF-295 CNS, with SF-539 CNS and with M14 melanoma were 97.9%, 133% and 109%, respectively.

Regarding `COc1ccc(N=C2NN=C(c3ccc(F)cc3)CS2)cc1OC`, the growth is 103% in the experiment with DU-145 prostate; 107% in the experiment on K-562 leukemia; 104% in the experiment with MALME-3M melanoma; 91.6% in the experiment on MDA-MB-231 breast; 78.3% in the experiment with RXF 393 renal; 116% in the experiment with SF-268 CNS. The growth was 90.8% in the experiment with SF-295 CNS, 102% with SF-539 CNS and 105% in the experiment with M14 melanoma.

Consider `CCCCC[C@@H]1Cc2cc(O)c(C(=O)O)c3c2[C@H](C[C@@]2(CCCO2)O3)O1`, for which the growth is 111% with DU-145 prostate; 58.1% with K-562 leukemia; 121% with MALME-3M melanoma; 101% with MDA-MB-231 breast; 73.4% with RXF 393 renal; 116% in the experiment on SF-268 CNS. Moreover, the figures for the growth with SF-295 CNS, in the experiment on SF-539 CNS and with M14 melanoma were 101%, 103% and 103%, respectively.

With `CCOc1ccc(/C=C/C=N/NC(N)=S)cc1`, the growth was 92.9% in the experiment with DU-145 prostate; 56% in the experiment on K-562 leukemia; 82% with MALME-3M melanoma; 66.6% in the experiment on MDA-MB-231 breast; -0.439% (active) in the experiment on RXF 393 renal; 92.1% with SF-268 CNS. Further, the growth in the experiment with SF-295 CNS was 96.7%; in the experiment on SF-539 CNS, 74.3%; in the experiment on M14 melanoma, 95.7%.

As to `CC1Cc2c(N(C)C)ncnc2N(C)c2ccc(O)cc21` (stereo not given), the growth in the experiment on DU-145 prostate was 101%; with K-562 leukemia it was 36.5%; with MALME-3M melanoma, 89.5%; with MDA-MB-231 breast it was 87.2%; in the experiment on RXF 393 renal, 95.2%; with SF-268 CNS, 87.4%. For the same compound, the values for the growth in the experiment on SF-295 CNS, in the experiment with SF-539 CNS and with M14 melanoma were 91.8%, 91.3% and 73.7%, respectively.

Regarding `CCN(CC)CCC(=O)c1cccc2ccccc12`, the growth is 108% in the experiment on DU-145 prostate; 89.6% in the experiment with K-562 leukemia; 98.6% in the experiment on MALME-3M melanoma; 94.8% in the experiment on MDA-MB-231 breast; 102% in the experiment with RXF 393 renal; 109% in the experiment on SF-268 CNS. The growth is 101% with SF-295 CNS, 92.4% with SF-539 CNS and 111% with M14 melanoma.

Source of the values: PubChem BioAssay (NCI).
